{
  "source": "paper PMC4336329",
  "about": "(PLoS ONE, 2015)",
  "note": "About 14,000 (4.5%) of roughly 310,000 compounds showed an effect of 50% or more. The effect is printed as a negative number. The sample as a whole holds a higher share of strong results than the screen did.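 Further: peak tail current of the secondary pulse compared with the same well before compound.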",
  "data": [
    {"target": "human ether-à-go-go-related gene (hERG) potassium channel (human, UniProt Q12809)", "sequence (Q12809 whole entry, looked up)": "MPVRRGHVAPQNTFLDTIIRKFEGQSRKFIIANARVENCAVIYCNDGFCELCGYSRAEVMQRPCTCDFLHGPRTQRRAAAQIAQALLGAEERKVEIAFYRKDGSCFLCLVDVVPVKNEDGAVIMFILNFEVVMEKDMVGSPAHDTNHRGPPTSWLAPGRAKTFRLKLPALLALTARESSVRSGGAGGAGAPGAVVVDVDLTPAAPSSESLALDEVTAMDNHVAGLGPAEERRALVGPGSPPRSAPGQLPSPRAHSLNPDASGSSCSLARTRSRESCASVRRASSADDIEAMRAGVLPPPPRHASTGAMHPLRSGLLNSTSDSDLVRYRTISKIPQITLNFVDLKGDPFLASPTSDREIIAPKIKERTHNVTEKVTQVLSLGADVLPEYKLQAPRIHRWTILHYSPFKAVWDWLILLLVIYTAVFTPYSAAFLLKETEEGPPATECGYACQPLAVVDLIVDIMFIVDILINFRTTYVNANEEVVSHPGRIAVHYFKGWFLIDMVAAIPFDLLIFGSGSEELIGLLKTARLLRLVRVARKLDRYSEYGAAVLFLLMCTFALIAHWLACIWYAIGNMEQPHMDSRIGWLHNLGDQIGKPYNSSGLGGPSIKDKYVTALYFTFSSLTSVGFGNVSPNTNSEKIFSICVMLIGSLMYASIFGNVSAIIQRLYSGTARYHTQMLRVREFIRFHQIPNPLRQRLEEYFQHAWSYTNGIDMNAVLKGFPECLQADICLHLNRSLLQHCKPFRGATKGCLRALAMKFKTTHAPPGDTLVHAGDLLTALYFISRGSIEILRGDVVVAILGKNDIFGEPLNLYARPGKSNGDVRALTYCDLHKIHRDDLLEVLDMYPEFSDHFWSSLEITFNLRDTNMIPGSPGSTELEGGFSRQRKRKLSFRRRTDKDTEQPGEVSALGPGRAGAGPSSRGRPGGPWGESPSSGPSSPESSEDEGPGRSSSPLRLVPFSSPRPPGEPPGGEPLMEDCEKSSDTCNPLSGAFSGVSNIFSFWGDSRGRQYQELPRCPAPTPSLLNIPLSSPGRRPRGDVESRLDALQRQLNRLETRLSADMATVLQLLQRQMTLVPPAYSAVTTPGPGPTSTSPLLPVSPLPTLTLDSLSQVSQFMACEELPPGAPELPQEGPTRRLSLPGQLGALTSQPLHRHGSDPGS", "experiment": "primary screen, population patch clamp on CHO cells stably expressing hERG; higher = less effect of the substance", "units": {"hERG current change (%, negative = inhibition) at 10uM": "%"}, "values": [
      {"smiles": "CCOC(=O)N1CCN(c2ccc(S(=O)(=O)N(Cc3ccccc3)Cc3ccccc3)cn2)CC1", "hERG current change (%, negative = inhibition) at 10uM": -4.41},
      {"smiles": "O=C(NCCc1ccccc1Cl)C1CCN(S(=O)(=O)c2cccs2)CC1", "hERG current change (%, negative = inhibition) at 10uM": -34.8},
      {"smiles": "CNc1ccc(Br)cc1C(O)c1ccccc1", "note": "(stereo not drawn)", "hERG current change (%, negative = inhibition) at 10uM": -3.18},
      {"smiles": "CN(C)c1nccc(N(Cc2ccccc2)Cc2ccccc2)c1C#N", "hERG current change (%, negative = inhibition) at 10uM": -58.3},
      {"smiles": "Cc1cc(Cl)c2oc(C(=O)N3CCN(C(=O)c4ccco4)CC3)c(C)c2c1", "hERG current change (%, negative = inhibition) at 10uM": -53.9},
      {"smiles": "NC(=O)c1cc([N+](=O)[O-])ccc1N1CCN(Cc2ccccc2)CC1", "hERG current change (%, negative = inhibition) at 10uM": -41.8},
      {"smiles": "Cc1cccc(CC(=O)NCCS(=O)(=O)N2CCN(c3cccc(Cl)c3)CC2)c1", "hERG current change (%, negative = inhibition) at 10uM": -20.2},
      {"smiles": "COc1ccc(NC(=O)Cn2nnc3ccccc32)c([N+](=O)[O-])c1", "hERG current change (%, negative = inhibition) at 10uM": 9.14},
      {"smiles": "CC(C)CN=CC1=C(O)c2ccccc2C1=O", "hERG current change (%, negative = inhibition) at 10uM": -71.4},
      {"smiles": "CCC(C)c1ccc(S(=O)(=O)N2CCN(c3ccccn3)CC2)cc1", "note": "(stereo not drawn)", "hERG current change (%, negative = inhibition) at 10uM": 24.6},
      {"smiles": "CC(C)Cn1c(CN2C(=O)c3ccccc3C2=O)nc2ccccc2c1=O", "hERG current change (%, negative = inhibition) at 10uM": 16.7},
      {"smiles": "COc1ccc(CCNC(=O)Cc2nn(C)c(=O)c3ccccc23)cc1OC", "hERG current change (%, negative = inhibition) at 10uM": 0.902},
      {"smiles": "CC1CCN(c2ccc3nnc(CCC(=O)N4CCCCC4)n3n2)CC1", "hERG current change (%, negative = inhibition) at 10uM": -3.14},
      {"smiles": "O=C(c1ccc(Br)o1)N1CCN(C/C=C/c2ccccc2)CC1", "hERG current change (%, negative = inhibition) at 10uM": -61.8},
      {"smiles": "COc1ccc(/C=N/Nc2ncc(C(F)(F)F)cc2Cl)cc1OC", "hERG current change (%, negative = inhibition) at 10uM": 3},
      {"smiles": "CC(C)(C)OC(=O)N1CC(O)CC1C(=O)OCC(=O)c1ccccc1", "note": "(stereo not drawn)", "hERG current change (%, negative = inhibition) at 10uM": 5.86},
      {"smiles": "O=C(c1ccc([N+](=O)[O-])cc1)N1CCN(c2ncc(Br)cn2)CC1", "hERG current change (%, negative = inhibition) at 10uM": -32},
      {"smiles": "CC1(CCc2ccc3c(c2)OCO3)NCCc2c1[nH]c1ccccc21.Cl", "note": "(stereo not drawn)", "hERG current change (%, negative = inhibition) at 10uM": -85.8},
      {"smiles": "CC(=O)c1c(C)nn(CC(=O)NC2CCCN(Cc3ccc(CC(C)C)cc3)C2)c1C", "note": "(stereo not drawn)", "hERG current change (%, negative = inhibition) at 10uM": -73.4},
      {"smiles": "CCc1ccccc1NC(=O)CN1CCN(C(=O)COc2ccccc2C#N)CC1", "hERG current change (%, negative = inhibition) at 10uM": -34.6},
      {"smiles": "CCNC(=S)N/N=C1\\CCCCc2ccccc21", "hERG current change (%, negative = inhibition) at 10uM": -3.93},
      {"smiles": "COc1ccc(S(=O)(=O)N2CCN3CCCC3C2)cc1", "note": "(stereo not drawn)", "hERG current change (%, negative = inhibition) at 10uM": 22.7},
      {"smiles": "COC(=O)COc1cccc2c(=O)n(CC(=O)NCc3ccc(F)cc3)ccc12", "hERG current change (%, negative = inhibition) at 10uM": 1.82},
      {"smiles": "COc1ccccc1Nc1nc(N)nc(CN2CCc3ccccc3C2)n1", "hERG current change (%, negative = inhibition) at 10uM": -44.8},
      {"smiles": "CCN1CCN(CCCNC(=O)CCC(=O)N2CCOc3ccccc32)CC1", "hERG current change (%, negative = inhibition) at 10uM": -13},
      {"smiles": "Oc1ccc(/C=N/N2CCN(Cc3ccccc3)CC2)cc1", "hERG current change (%, negative = inhibition) at 10uM": 7.33},
      {"smiles": "COc1ccccc1C(CNC(=O)c1ccco1)N1CCCC1", "note": "(stereo not drawn)", "hERG current change (%, negative = inhibition) at 10uM": 1.23},
      {"smiles": "O=C1CC2CS(=O)(=O)CC2N1c1ccc(Cl)cc1Cl", "note": "(stereo not drawn)", "hERG current change (%, negative = inhibition) at 10uM": 5.75},
      {"smiles": "CN1CCN(CCc2nc3cc(NC(=O)c4ccco4)ccc3n2C)CC1", "hERG current change (%, negative = inhibition) at 10uM": 4.18},
      {"smiles": "COc1ccccc1OCC(=O)NCCc1nc2ccccc2[nH]1", "hERG current change (%, negative = inhibition) at 10uM": 2.13},
      {"smiles": "COP(=O)(CC(=O)O)c1ccccc1", "note": "(stereo not drawn)", "hERG current change (%, negative = inhibition) at 10uM": -5.99},
      {"smiles": "N=c1c2c3c(sc2ncn1CCN1CCOCC1)CCCC3", "hERG current change (%, negative = inhibition) at 10uM": -16.9},
      {"smiles": "CCOc1ccc(NC(=S)N2CCC(N(C)CCN3CCOCC3)CC2)cc1", "hERG current change (%, negative = inhibition) at 10uM": -15.9},
      {"smiles": "O=C(c1cc(-c2ccccc2Cl)nc2ccccc12)N1CCC1", "hERG current change (%, negative = inhibition) at 10uM": -12.4},
      {"smiles": "Cc1ccc2cc(CN(C)S(C)(=O)=O)c(=O)[nH]c2c1", "hERG current change (%, negative = inhibition) at 10uM": 26.9},
      {"smiles": "O=C(NCC1CCCO1)c1ccc2c(=O)n(Cc3ccco3)c(SCC(=O)N3CCCC3)nc2c1", "note": "(stereo not drawn)", "hERG current change (%, negative = inhibition) at 10uM": -79.3},
      {"smiles": "COc1ccc([C@H]2CC(=O)C=C(c3cc4ccccc4c4ccccc34)C2)cc1", "hERG current change (%, negative = inhibition) at 10uM": 13.6},
      {"smiles": "Cc1ccc2c(C(=O)CN3CC(C)CC(C)C3)c(C)[nH]c2c1", "note": "(stereo not drawn)", "hERG current change (%, negative = inhibition) at 10uM": -51},
      {"smiles": "CC(=O)c1ccc2c(c1)OCCOCCOCCOCCOCCO2", "hERG current change (%, negative = inhibition) at 10uM": -62.4},
      {"smiles": "CC(=O)Nc1ccc(S(=O)(=O)NC(CC(=O)N2CCC3(CC2)OCCO3)C(C)C)cc1", "note": "(stereo not drawn)", "hERG current change (%, negative = inhibition) at 10uM": 18.9},
      {"smiles": "CCOC(=O)C1=C(C)OC(N)=C(C#N)C1c1cccs1", "note": "(stereo not drawn)", "hERG current change (%, negative = inhibition) at 10uM": 8.62},
      {"smiles": "O=C(NCCO)c1ccc2[nH]c3ccccc3c2c1", "hERG current change (%, negative = inhibition) at 10uM": 9.18},
      {"smiles": "Cc1ccccc1C(=O)N1CCN(c2ccc([N+](=O)[O-])c(NCc3cccnc3)c2)CC1", "hERG current change (%, negative = inhibition) at 10uM": -27},
      {"smiles": "CCOc1ccc(NC(C(=O)Nc2cccc(C(C)=O)c2)c2ccccc2)cc1", "note": "(stereo not drawn)", "hERG current change (%, negative = inhibition) at 10uM": -49.7},
      {"smiles": "N#CCSc1nc2ccccc2c(=O)n1CCCC(=O)NCC1CCCO1", "note": "(stereo not drawn)", "hERG current change (%, negative = inhibition) at 10uM": -12.4}
    ]}
  ]
}
